# Source: PubChem
# ALOX12 inh: inhibitors of human 12S-lipoxygenase ALOX12. purified 12hLO, xylenol orange hydroperoxide absorbance. Potency, µM (top dose mostly 108 µM), for the others: at the top dose activity change, negative = inhibition, usual class: inhibitors. P18054. 580,000 compounds, 1.1% hits
# Target sequence (P18054 whole entry, looked up): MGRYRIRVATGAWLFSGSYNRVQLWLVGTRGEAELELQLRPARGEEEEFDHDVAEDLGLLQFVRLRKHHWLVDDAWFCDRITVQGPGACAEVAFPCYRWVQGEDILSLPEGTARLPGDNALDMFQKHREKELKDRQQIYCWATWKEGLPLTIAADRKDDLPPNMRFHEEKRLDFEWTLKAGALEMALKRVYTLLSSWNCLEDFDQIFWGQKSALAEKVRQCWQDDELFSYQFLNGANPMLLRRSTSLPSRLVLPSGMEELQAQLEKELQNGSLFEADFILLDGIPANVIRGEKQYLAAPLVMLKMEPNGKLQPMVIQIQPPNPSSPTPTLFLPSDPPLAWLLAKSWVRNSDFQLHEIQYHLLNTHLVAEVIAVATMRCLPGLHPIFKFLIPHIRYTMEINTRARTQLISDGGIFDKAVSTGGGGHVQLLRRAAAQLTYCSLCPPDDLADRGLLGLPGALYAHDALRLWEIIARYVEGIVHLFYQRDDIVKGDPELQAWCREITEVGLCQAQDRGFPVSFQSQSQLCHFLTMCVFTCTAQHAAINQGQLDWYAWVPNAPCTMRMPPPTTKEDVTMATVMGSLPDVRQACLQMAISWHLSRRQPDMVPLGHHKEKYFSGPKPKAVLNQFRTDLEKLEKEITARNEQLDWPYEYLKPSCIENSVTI
#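 Purified human 12hLO at 150 nM in 25 mM Hepes, 0.01% Triton X-100, pH 7.0, preincubated 15 min at room temperature with compound. Reaction started with 40 uM arachidonic acid, 30 min at room temperature. Hydroperoxide measured by Fe-xylenol orange, 573/405 nm absorbance ratio.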
# VDR inh: inhibitors of human vitamin D receptor | P11473 | VDR-SRC2-3 peptide fluorescence polarization, 2 h | Potency, µM, inactives show max response, negative = inhibition, usual class: inhibitors | 400,000 compounds, 0.93% hits
#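 Two reagent solutions held at 4 deg C in the dark were dispensed, compounds pinned at 23 nl, and the mixture incubated 2 h at room temperature. Read-out: fluorescence polarization of VDR–SRC2-3 peptide binding.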
# PLK1 PBD inh: PLK1 (human) polo-box domain binding inhibition. 360,000 compounds, 2.8% hits. P53350. Plk1 PBD binding of FITC phosphopeptide, fluorescence polarization. Potency, µM, inactives show max response, negative = inhibition, most hits filed as inhibitors; note: series mostly up to about 57 µM; nearly all actives have a fitted effect of over 65% in size
# GCN5L2 inh: blocks human GCN5L2 histone acetyltransferase; 390,000 compounds, 0.21% hits; GCN5L2 HAT assay, ThioGlo1 CoA-SH fluorescence; AID 504327; Q92830; Potency, µM (titrated, usually from 58.9 µM), for the others: top-dose activity change, negative = inhibition, usual class: inhibitors
#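 Preincubate 20nM GCN5L2 with compound 15 min, RT → add 50uM ThioGlo1 + 75uM H3(1-25) + 70uM acetyl-CoA → read fluorescence 0 and 20 min. Primary qHTS; fluorescent artifacts likely.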
# * marks the source's active call; other numbers are inactive results; ? = inconclusive; nt = no result shown; ! = not confirmed by another sample; [ ] = remark or other dose. This is a sample that favours compounds with a hit; in the whole collection about 3% have one here. Calls come from the whole dose curve; as a rule, active = well fitted curve in the direction sought with a large enough effect; inconclusive = small, poorly fitted or top-dose-only effect, or another doubt; inactive = no such curve, though single readings can be large; an effect the other way counts as inactive or inconclusive. % is set by controls: 0 for no effect and ±100 for the full control effect; potency is the fitted concentration of half-maximal effect.
SMILES,ALOX12 inh,VDR inh,PLK1 PBD inh,GCN5L2 inh
C=CCN(C)C(=O)[C@H]1CN2CCC1C[C@@H]2Cn1cc(CCO)nn1 (some centres undefined),38%[176 µM],nt,nt,nt
COc1ccc(C(=O)N2CCC3(CC2)c2nccn2-c2ccccc2CN3C)c(OC)n1,-7%,nt,nt,nt
CCOC(=O)[C@]12Cc3cc(Cl)ccc3[C@H]1N(Cc1ccccc1)C(=O)c1cc(OC)ccc12,?,nt,11µM*,nt
CCOC(=O)[C@]12Cc3cc(Cl)ccc3[C@H]1N(C(C)C)C(=O)c1ccccc12,?,nt,9.5µM*,nt
Cc1cc2c(C(C)C)c(O)c(O)c(C=O)c2c(O)c1-c1c(C)cc2c(C(C)C)c(O)c(O)c(C=O)c2c1O,1.1µM*!,6.3µM*,nt,7.9µM*
CCOC(=O)C1=C(N)Oc2cc(C)oc(=O)c2C12C(=O)Nc1ccccc12 (centres undefined),19%,nt,nt,nt
C/C(=N\N1CCCCCC1)c1c(O)n(C)c(=O)n(C)c1=O,nt,nt,nt,-1%
C1CC(N(CC2CC2)C2CNC2)CCO1,34%,nt,nt,nt
O=c1[nH]c(O)c(N=Nc2cccc(S(=O)(=O)N3CCOCC3)c2)c(=O)[nH]1,-16%,5%,-7%,-9%
CN1C(=O)NC(=O)/C(=C/c2ccc(C(=O)O)cc2)C1=O,-27%,?,12µM*,-10%
Oc1cccc[c]1[Hg][Cl],nt,5µM*,nt,0.089µM*
COc1ccc(CN2CCCC(C(=O)c3ccc(Cl)cc3)C2)c(OC)c1 (centres undefined),-5%,?,24µM*,-7%
CCCCC/C=C\C/C=C\CCCCCCCC(=O)NCCO,-4%[12.5 µM],?,nt,3%
O=C1NC(=O)N(Cc2ccc(F)cc2)C(=O)/C1=C\C=C\c1ccco1,?,?,?,23%
O=[N+]([O-])C(Br)(CO)CO,nt,5.6µM*,nt,?
CCOc1ccc(Cc2c(O)[nH]c(=O)[nH]c2=O)cc1,-15%,?,-9%,2%
CCN1CCN(C(=O)Cc2ccc(Nc3ncc(F)c(Nc4ccc(C(=O)Nc5ccccc5Cl)cc4)n3)cc2)CC1,3.9µM*,nt,nt,nt
CN(C)C(=S)SSC(=S)N(C)C,?,2.5µM*!,0.34µM*,14µM*
CCCOc1ccc(C(C)=O)cc1Cc1c(O)[nH]c(=S)[nH]c1=O,?,?,30µM*,?
Cc1ccccc1CC(=O)N1CCN(C(C)c2nc(C3CC3)no2)CC1 (centres undefined),-7%,nt,nt,nt
CCNc1nc(NC(C)(C)C)nc(SC)n1,30%,-18%,-12%,nt
CCNc1nc(Cl)nc(NCC)n1,-7%[22.9 µM],3%,nt,28µM*
Cc1noc(C(=O)Nc2sc3c(c2C#N)CCC3)c1Cl,?,-5%,24µM*,-15%
CCOC(=O)[C@]12Cc3cc(OC)c(OC)cc3[C@H]1N(Cc1ccccc1)C(=O)c1ccccc12,1%,5%,-11%,nt
CCc1ccc(N2C(=O)NC(=O)/C(=C\C=C\c3ccco3)C2=O)cc1,0%,?,1.3µM*,-13%
SMILES,ALOX12 inh,VDR inh,PLK1 PBD inh,GCN5L2 inh
CCOC(=O)[C@]12Cc3cc(OC)ccc3[C@H]1N(CCC(=O)OC)C(=O)c1cc(OC)ccc12,-18%,nt,13µM*,nt
CCNC(=O)O/N=C(\C)c1sc(-c2ccccc2)nc1C,1%,-4%,24µM*,5%
COC(=O)C1=Nc2ccccc2/C1=C\c1c(O)n(-c2cc(OC)ccc2OC)c(=O)[nH]c1=O,?,?,3.4µM*,-10%
CN(C)CCCC(=O)N1C2CCC1CN(Cc1cccnc1)C2,-23%[6.33 µM],nt,nt,nt
O=c1[nH]sc2cc(F)ccc12,40µM*,7.1µM*,3.8µM*,4.5µM*
O=C1NC(=O)N(Cc2cccs2)C(=O)/C1=C/c1ccc(N2CCOCC2)cc1,-12%,?,3µM*,-10%
CCOc1ccc(C(C)=O)cc1Cc1c(O)[nH]c(=S)[nH]c1=O,?,?,30µM*,14µM*
O=C1C=C2C(=CCOC2O)O1 (centres undefined),nt,13µM*,nt,8%
CCCn1c(C)c(C(=O)OCc2ccccc2)c2cc(O)ccc21,35µM*,nt,nt,nt
Cc1cccc(-n2c(/C=C/c3ccccc3O)nc3ccccc3c2=O)c1,-42%,-25%,nt,0%
CCC(CC)c1cc([C@H]2CN3CC[C@H]2C[C@@H]3CNC2CCN(C(C)=O)CC2)nc(-c2ccncc2)n1,97%,nt,nt,nt
CN1C(=O)NC(=O)/C(=C\c2ccc([N+](=O)[O-])o2)C1=O,nt,?,2.7µM*,-2%
CCOC(=O)c1c(C)n(Cc2ccco2)c2ccc(O)cc12,0%,-4%,-5%,nt
COc1ccccc1C(=O)N1[C@H]2CC[C@@H]1c1cnc(-c3ccc(F)cc3)nc1C2,9%,nt,nt,nt
CCCN1CCc2cc(O)cc3c2[C@H]1Cc1ccc(O)c(O)c1-3,?,5µM*!,-24%,-14%
CCOC(=O)[C@]12Cc3cc(OC)ccc3[C@H]1N(Cc1ccccc1)C(=O)c1cc(OC)ccc12,6%,nt,?,nt
COCCNC(=O)Cn1cc(C=C2C(=O)NC(=O)NC2=O)c2ccccc21,?,-11%,6.7µM*,0%
Cc1[nH]cnc1CN1C[C@H](c2ccc3c(c2)OCO3)[C@@H]2[C@H]1C1CCN2CC1,-16%,nt,nt,nt
CCCCC/C=C\C/C=C\C/C=C\C/C=C\CCCC(=O)NC1CC1,nt,?,nt,1%
Cc1cc(N2CCNC[C@@H]2C)ccc1N1CCN[C@@H](C)C1,45µM*,nt,nt,nt
CC1CCC(c2nnnn2-c2ccccc2)(N2CCOCC2)CC1 (centres undefined),-1%,nt,nt,nt
O=C(c1cn(Cc2ccccc2)c2ccccc12)C1CC1,2%,?,27µM*,-10%
CCCCCOc1ccc(C)cc1CN(CCCl)CCCl,0%,-27%,24µM*,-2%
CN(C(=O)Oc1ccc([N+](=O)[O-])cc1)c1ccccc1,10%,-11%,-1%,-3%
CCCc1[nH]nc2c1C(CCC)C(C#N)=C(N)O2 (centres undefined),7%,?,-10%,-4%
SMILES,ALOX12 inh,VDR inh,PLK1 PBD inh,GCN5L2 inh
CC(C)c1ccc(-n2c(O)c(/C=N/NC(=O)c3ccccc3O)c(=O)[nH]c2=S)cc1,40µM*,-19%,?,-22%
CC(C)(Cl)[N+](=O)[O-],3%,6%,-8%,-3%
c1cncc(CN2CCNCC2)c1,-24%,nt,nt,nt
CN1C(=O)C(Cc2cccc3ccccc23)C(=O)N(C)C1=O,nt,?,21µM*,1%
Cc1cc(OCC(=O)N2CCN(Cc3nc(N)c4ccccc4n3)CC2)ccc1C(C)C,26%,nt,nt,nt
O=c1[nH]c(=S)[nH]c(O)c1N=Nc1ccc(S(=O)(=O)N2CCOCC2)cc1,?,-14%,?,-7%
CCOc1cc(CN2CCN(C(=O)Cc3ccccc3)CC2)ccc1OC,0.5µM*,1%,5%,-6%
O=C(NCc1cccnc1)c1cn(Cc2ccccc2)c2ccccc12,19%,nt,nt,nt
CC(Nc1ccc([N+](=O)[O-])c2cnccc12)C12CC3CC(CC(C3)C1)C2 (centres undefined),1%,nt,nt,nt
CCOC(=O)[C@]12Cc3cc4ccccc4cc3[C@H]1N(Cc1ccccc1)C(=O)c1ccccc12,?,nt,12µM*,nt
O=[N+]([O-])c1ccccc1CNCCc1c[nH]c2ccccc12,0.56µM*,-21%,-14%,-3%
CC(C)CCN1CC2(C1)C(=O)Nc1ccccc12,2%[12.5 µM],nt,nt,nt
CCOC(=O)Cc1ccccc1,-2%[176 µM],nt,nt,nt
CN(C)P(=O)(NC(=O)c1cccn1C)N(C)C,18%,7%,-8%,-4%
CCOC(=O)[C@]12Cc3cc4ccccc4cc3[C@H]1N(Cc1ccccc1)C(=O)c1cc(OC)ccc12,?,nt,11µM*,nt
